According to PubChem BioAssay:
Potency and affinity values are given separately. Results filed as inconclusive are left out. Active and inactive are the calls of the source. Unless noted, no rule for the calls is given here.

How the values were obtained:
[1] = RMG-1 ovarian cancer cell viability loss – cherry-pick, dose response (AID 687029;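 active = signal drop whose fitted half-maximal concentration is at most twice the top valid dose, in every test run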;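 also: cells exposed to compound for 96 hours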)
[2] = IOSE-T80 viability loss, PAX8-independent line – cell-based, cherry-pick, selectivity assay for PAX8 inhibitor project, dose response (AID 687032;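 active = fitted half-maximal concentration for viability loss no higher than twice the top valid dose, in every repeat run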;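 also: cells exposed to compound for 96 h before reading; 0% = neutral control wells and -100% = 2 µM mitoxantrone kill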)
[3] = CMV-driven luciferase expression suppression in HEK293 – cell-based, luminescence, dry powder, counter-screen for Pax8 inhibitor project, dose response (AID 743020;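 active = signal-lowering compounds whose fitted half-maximal concentration is at or below twice the top tested dose in every run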;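 also: HEK293 cells stably expressing the CMV luciferase reporter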)
[4] = general cell-killing toxicity readout – plate reader, dry powder samples, cytotoxicity control for PAX8 inhibitor project, dose response (AID 743021)
[5] = IGROV1 cell killing – plate reader, dry powder samples, PAX8 inhibitor project, dose response (AID 743043);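 also: more negative means fewer viable cells or more cytotoxicity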
[6] = toxicity toward immortalized ovarian surface epithelium – cell-based, plate reader, dry powder samples, cytotoxicity control for PAX8 inhibitor project, dose response (AID 743045);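 also: 0% = neutral control median and -100% = positive control median; more negative values mean more cell killing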
[7] = OVCAR-3 cell viability loss – plate reader, dry powder samples, PAX8 inhibitor project, dose response (AID 743044); settings: max activity: at 35 µM, stronger effect = lower value unless noted
[8] = OVCAR8 cell viability loss – plate reader, dry powder samples, PAX8 project, dose response (AID 743197)
[9] = A2780 cell killing – plate reader, dry powder samples, cytotoxicity control, dose response (AID 743046);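 also: 0% = neutral control wells and -100% = cytotoxic reference compound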
[10] = A549 cell cytotoxicity, dose response, cytotoxicity control, plate reader, cherry-pick, antagonist series (AID 743412);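 also: 0% = neutral control wells and -100% = positive control wells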
[11] = toxicity toward HepG2 liver cells – cell-based, plate reader, cherry-pick, antagonist series, cytotoxicity control, dose response (AID 743416);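 also: 0% = neutral control wells and -100% = positive control wells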

Measured: max activity

CO[C@H]1CN(C)C(=O)c2cc(NC(=O)c3ccc(-c4ccccc4)cc3)ccc2OC[C@@H](C)NC[C@@H]1C
inactive: [1] | [2] | [3] | [4] | [5] | [6]

C[C@@H]1CCCCO[C@@H](CN(C)Cc2ccc(Cl)c(Cl)c2)[C@H](C)CN([C@@H](C)CO)C(=O)c2cc(NC(=O)Nc3ccccc3)ccc2O1
inactive: [1] | [2] | [3] | [4] | [5] | [7] 10.2% [at 16 µM, stronger effect = lower value] | [6] | [8]

N#Cc1cccc(-c2ccc3c(c2)[C@@H]2[C@@H](CCN2S(=O)(=O)c2ccc(F)cc2)[C@@H](CO)N3)c1
inactive: [1] | [2] | [3] | [4] | [5] | [7] 5.91% | [6] | [8]

C[C@@H]1CN([C@H](C)CO)C(=O)c2cc(NS(=O)(=O)c3ccc(F)cc3)ccc2O[C@@H](C)CCCCO[C@H]1CN(C)Cc1ccccc1
inactive: [1] | [2] | [3] | [4] | [5] | [7] 22.1% [at 1 µM, stronger effect = lower value] | [6] | [8]

COc1ccc(NC(=O)Nc2ccc3c(c2)CC(=O)N([C@@H](C)CO)C[C@@H](C)[C@@H](CN(C)Cc2ccc(Oc4ccccc4)cc2)O3)cc1
inactive: [1] | [2] | [3] | [4] | [5] | [7] 14.4% [at 18 µM, stronger effect = lower value] | [6] | [9] | [8]

Cc1cccc(S(=O)(=O)N2C[C@@H](O)COC[C@@H]3O[C@@H](CC(=O)Nc4ccc(-c5ccccc5)cc4)CC[C@H]32)c1
inactive: [1] | [2] | [3] | [4] | [5] | [6]

Cc1ccc(S(=O)(=O)Nc2ccc3c(c2)C(=O)N([C@H](C)CO)C[C@H](C)[C@@H](CN(C)S(=O)(=O)c2ccc(Cl)cc2)OCCCC[C@H](C)O3)cc1
inactive: [1] | [2] | [3] | [4] | [5] | [6]

C[C@@H]1CN([C@@H](C)CO)C(=O)c2cccc(NC(=O)c3ccncc3)c2O[C@@H]1CN(C)S(=O)(=O)c1cccs1
inactive: [1] | [2] | [3] | [4] | [5] | [7] 14.9% [at 2.1 µM, stronger effect = lower value] | [6] | [8]

C[C@H](CO)N1C[C@H](C)[C@H](CN(C)Cc2ccc(Cl)c(Cl)c2)OCCCC[C@H](C)Oc2ccc(NC(=O)Nc3ccccc3)cc2C1=O
inactive: [1] | [2] | [3] | [4] | [5] | [7] -25.9% [at 0.26 µM, stronger effect = lower value] | [6] | [8]

C[C@@H]1CN([C@H](C)CO)C(=O)c2cc(NC(=O)c3ccncc3)ccc2O[C@@H](C)CCCCO[C@H]1CN(C)Cc1ccc(C(F)(F)F)cc1
inactive: [1] | [2] | [3] | [4] | [5] | [7] 14.3% [at 0.5 µM, stronger effect = lower value] | [6] | [9] | [8]

C[C@@H]1CN([C@H](C)CO)C(=O)c2cc(NC(=O)c3ccccc3)ccc2O[C@@H](C)CCCCO[C@H]1CN(C)Cc1ccc(C(F)(F)F)cc1
inactive: [1] | [2] | [3] | [4] | [5] | [7] -5.41% [at 0.5 µM, stronger effect = lower value] | [6] | [9] | [8]

O=C(CN1C(=O)c2ccccc2S1(=O)=O)c1ccccc1Cl
not listed: [8]
inactive: all other assays above

C[C@@H]1CN([C@H](C)CO)C(=O)Cc2cc(NC(=O)Nc3ccc(F)cc3)ccc2O[C@H]1CN(C)C(=O)Nc1ccc(C(F)(F)F)cc1
inactive: [1] | [2] | [3] | [4] | [5] | [7] -34.3% | [6] | [9] | [8]

Cc1ccc(S(=O)(=O)Nc2ccc3c(c2)C(=O)N([C@@H](C)CO)C[C@@H](C)[C@H](CN(C)Cc2ccc(Cl)c(Cl)c2)OCCCC[C@@H](C)O3)cc1
inactive: [1] | [2] | [3] | [4] | [5] | [7] -18.1% [at 4.2 µM, stronger effect = lower value] | [6] | [9] | [8]

C[C@@H]1CCCCO[C@@H](CN(C)C(=O)C2CCCCC2)[C@H](C)CN([C@@H](C)CO)C(=O)c2cc(NS(=O)(=O)c3ccc(Cl)cc3)ccc2O1
inactive: [1] | [2] | [3] | [4] | [5] | [7] -23.1% | [6] | [9] | [8]

C[C@@H]1CN([C@H](C)CO)C(=O)c2cc(NS(=O)(=O)c3ccc(F)cc3)ccc2O[C@@H](C)CCCCO[C@H]1CN(C)S(=O)(=O)c1ccc(Cl)cc1
inactive: [1] | [2] | [3] | [4] | [5] | [6]

C[C@@H]1CN([C@@H](C)CO)C(=O)c2c(c3ccccc3n2C)-c2ccccc2CO[C@H]1CN(C)C(=O)Nc1ccc2c(c1)OCO2
inactive: [1] | [2] | [3] | [4] | [5] | [7] -21.8% [at 16 µM, stronger effect = lower value] | [6] | [9] | [8]

C[C@@H]1CN([C@H](C)CO)C(=O)c2cc(NC(=O)Nc3ccc(F)cc3)ccc2O[C@@H](C)CCCCO[C@H]1CN(C)S(=O)(=O)c1ccc(F)cc1
inactive: [1] | [2] | [3] | [4] | [5] | [7] -9.65% [at 0.5 µM, stronger effect = lower value] | [6] | [8]

C[C@@H]1CN([C@H](C)CO)C(=O)c2cc(NC(=O)Nc3ccc(F)cc3)ccc2O[C@@H](C)CCCCO[C@H]1CN(C)C(=O)Nc1ccc(F)cc1
inactive: [1] | [2] | [3] | [4] | [5] | [7] 13.6% | [6] | [9] | [8]

Cc1noc(C)c1NC(=O)Nc1cccc2c1O[C@H](CN(C)Cc1ccc(C(F)(F)F)cc1)[C@H](C)CN([C@@H](C)CO)C2=O
inactive: [1] | [2] | [3] | [4] | [5] | [7] -18.3% | [6] | [8]

Cc1noc(C)c1S(=O)(=O)Nc1ccc2c(c1)C(=O)N([C@@H](C)CO)C[C@H](C)[C@H](CN(C)C(=O)Nc1ccc(C(F)(F)F)cc1)OCCCC[C@H](C)O2
inactive: [1] | [2] | [3] | [4] | [5] | [7] -38.6% | [6] | [8]

C[C@H](CO)N1C[C@H](C)[C@@H](CN(C)Cc2ccc(Cl)c(Cl)c2)OCCCC[C@H](C)Oc2ccc(NS(=O)(=O)c3ccccc3)cc2C1=O
inactive: [1] | [2] | [3] | [4] | [5] | [7] -29.2% [at 2.1 µM, stronger effect = lower value] | [6] | [8]

C[C@@H]1CCCCO[C@@H](CN(C)C(=O)Nc2cccc3ccccc23)[C@H](C)CN([C@H](C)CO)C(=O)c2cc(NS(=O)(=O)c3ccc(Cl)cc3)ccc2O1
inactive: [1] | [2] | [3] | [4] | [5] | [6]

C[C@@H]1CN([C@H](C)CO)C(=O)c2cc(NC(=O)Nc3ccc(F)cc3)ccc2O[C@@H](C)CCCCO[C@H]1CN(C)C(=O)Nc1ccc(C(F)(F)F)cc1
not listed: [7] | [8] | [10] | [11]
inactive: all other assays above

COc1ccc2c3c([nH]c2c1)[C@H](CO)N(C(=O)Nc1cccc(F)c1)CC31CCN(S(=O)(=O)c2cccc(C)c2)CC1
not listed: [7] | [8] | [10] | [11]
inactive: all other assays above

O=C(Nc1ccc(C(F)(F)F)cc1)Nc1ccc2c(c1)[C@H]1C[C@@H](CC(=O)N3CCc4ccccc4C3)O[C@@H](CO)[C@H]1O2
not listed: [7] | [8] | [10] | [11]
inactive: all other assays above

C[C@@H]1CN([C@@H](C)CO)C(=O)Cc2cc(NC(=O)Cc3cn(C)c4ccccc34)ccc2O[C@H]1CN(C)Cc1ccc(Oc2ccccc2)cc1
not listed: [7] | [8] | [10] | [11]
inactive: all other assays above

COc1ccccc1-c1ccc2c(c1)[C@H]1[C@H](CCN1C(=O)C1CCCCC1)[C@@H](CO)N2
inactive: [1] | [2] | [3] | [4] | [5] | [6]

Cc1ccccc1-c1ccc2c(c1)O[C@H](CN(C)C(=O)Nc1ccc(C(F)(F)F)cc1)[C@@H](C)CN([C@H](C)CO)S2(=O)=O
not listed: [7] | [8] | [10] | [11]
inactive: all other assays above

C[C@@H]1CCCCO[C@@H](CN(C)C(=O)Nc2ccc(C(F)(F)F)cc2)[C@H](C)CN([C@H](C)CO)C(=O)c2cc(NS(=O)(=O)c3ccc(Cl)cc3)ccc2O1
not listed: [7] | [8] | [10] | [11]
inactive: all other assays above

C[C@H](CO)N1C[C@H](C)[C@@H](CN(C)Cc2ccc(C(F)(F)F)cc2)OCCCC[C@H](C)Oc2ccc(NC(=O)Nc3ccc(F)cc3)cc2C1=O
inactive: [1] | [2] | [3] | [4] | [5] | [6]

C[C@@H]1CN([C@H](C)CO)S(=O)(=O)c2ccc(C#Cc3cccc(F)c3)cc2O[C@@H]1CN(C)C(=O)NC1CCCCC1
inactive: [1] | [2] | [3] | [4] | [5] | [6]

C[C@@H]1CCCCO[C@H](CN(C)Cc2ccc(C(F)(F)F)cc2)[C@H](C)CN([C@H](C)CO)C(=O)c2cc(NC(=O)c3ccccc3)ccc2O1
not listed: [7] | [8] | [10] | [11]
inactive: all other assays above

CC(=O)N1CCOc2ccc(S(=O)(=O)N3CCN(c4cccc(C(F)(F)F)c4)CC3)cc21
inactive: [1] | [2] | [3] | [4] | [5] | [6]

Cc1ccc(S(=O)(=O)Nc2ccc3c(c2)C(=O)N([C@H](C)CO)C[C@H](C)[C@@H](CN(C)S(=O)(=O)c2cccs2)OCCCC[C@H](C)O3)cc1
inactive: [1] | [2] | [3] | [4] | [5] | [6]

C[C@@H]1CN([C@H](C)CO)C(=O)c2cc(NC(=O)Nc3ccc(C(F)(F)F)cc3)ccc2O[C@@H](C)CCCCO[C@@H]1CN(C)Cc1ccc(Cl)c(Cl)c1
inactive: [1] | [2] | [3] | [4] | [5] | [6]
